# Results reported in PubChem BioAssay (EPA / NIEHS).
# Records with an inconclusive call do not appear. Active and inactive are the calls of the source. How the source made its calls, unless noted: active means hit-call score of the fitted dose curve at least 0.9, where 1 is the maximum; inactive means score below 0.9.
# Key:
# [1] = molecular target: Myc proto-oncogene protein (Homo sapiens) (UniProt P01106); assay: ATG_Myc_CIS: Attagene CIS-FACTORIAL HepG2 Assay for human Myelocytomatosis (Myc) Proto-Oncogene Transcription Factor (AID 2282990); conditions: HepG2, Attagene cis-reporter transcription factor activity; actives raise or lower the signal
# Myc proto-oncogene protein (Homo sapiens), sequence (P01106 whole entry, looked up): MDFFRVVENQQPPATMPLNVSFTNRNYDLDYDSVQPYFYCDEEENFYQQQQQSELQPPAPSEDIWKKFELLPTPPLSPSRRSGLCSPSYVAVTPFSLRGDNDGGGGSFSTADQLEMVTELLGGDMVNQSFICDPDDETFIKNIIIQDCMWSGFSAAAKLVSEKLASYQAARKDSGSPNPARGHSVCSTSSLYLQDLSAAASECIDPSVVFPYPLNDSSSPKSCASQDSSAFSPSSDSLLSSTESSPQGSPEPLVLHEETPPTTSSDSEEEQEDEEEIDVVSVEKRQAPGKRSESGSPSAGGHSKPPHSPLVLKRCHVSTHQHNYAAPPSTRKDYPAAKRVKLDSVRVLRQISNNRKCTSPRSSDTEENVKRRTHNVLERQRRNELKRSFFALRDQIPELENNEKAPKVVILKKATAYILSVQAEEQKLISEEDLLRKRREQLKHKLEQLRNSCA
# Summary of the method: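 HepG2, transient MRTU transfection (cis promoters, endogenous TFs); 24 h dosing; TriZol RNA → oligo(dT) RT → PCR → 6-FAM primer extension → HpaI cut → CE. Bidirectional fit vs DMSO.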
# [2] = ATG_NF_kB_CIS: Attagene CIS-FACTORIAL HepG2 Assay for human Nuclear Factor Kappa B (NF-kB) (AID 2282991); conditions: HepG2 Attagene cis-factorial NF-kB reporter mRNA; actives raise or lower the signal
# Summary of the method: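 Transient MRTU transfection of human HepG2 liver cells → 24 h chemical exposure → total RNA, oligo(dT) RT → PCR, 6-FAM primer extension, HpaI digest 2 h 37 C → CE fragment analysis. Bidirectional fitting, DMSO negative control.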
# [3] = ATG_NRF2_ARE_CIS: Attagene CIS-FACTORIAL HepG2 Assay for human Nuclear Factor Erythroid 2 Related Factor 2 (NFR2) response to Antioxidant Response Elements (ARE) (AID 2282992); conditions: HepG2 Attagene ARE/NRF2 reporter, transcription factor activity; actives raise or lower the signal;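 on AC50: reporter mRNA level measured by RT-PCR and capillary electrophoresis fluorescence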
# Summary of the method: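 HepG2 cells transiently transfected with multiplexed cis-regulated reporter transcription units measure endogenous transcription factor activity. Reporter mRNA at 24 h is quantified by RT-PCR, fluorescent labelling and capillary electrophoresis, with bidirectional fitting relative to DMSO.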
# [4] = ATG_Oct_MLP_CIS: Attagene CIS-FACTORIAL HepG2 Assay for human Octamer-Binding Transcription Factor (Oct) (AID 2282993); conditions: HepG2 Attagene cis-factorial Oct reporter, mRNA; actives raise or lower the signal
# Summary of the method: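 After 24 h compound exposure, transfected HepG2 cells were lysed for total RNA; reporter-specific cDNA was PCR-amplified, fluorescently labelled and sized by capillary electrophoresis. Bidirectional curve fitting used DMSO as baseline.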
# [5] = molecular target: Cellular tumor antigen p53 (Homo sapiens) (UniProt P04637); assay: ATG_p53_CIS: Attagene CIS-FACTORIAL HepG2 Assay for human p53 Transcription Factor (AID 2282994); conditions: HepG2 p53 cis-element reporter, Attagene mRNA; actives raise or lower the signal
# Cellular tumor antigen p53 (Homo sapiens), sequence (P04637 whole entry, looked up): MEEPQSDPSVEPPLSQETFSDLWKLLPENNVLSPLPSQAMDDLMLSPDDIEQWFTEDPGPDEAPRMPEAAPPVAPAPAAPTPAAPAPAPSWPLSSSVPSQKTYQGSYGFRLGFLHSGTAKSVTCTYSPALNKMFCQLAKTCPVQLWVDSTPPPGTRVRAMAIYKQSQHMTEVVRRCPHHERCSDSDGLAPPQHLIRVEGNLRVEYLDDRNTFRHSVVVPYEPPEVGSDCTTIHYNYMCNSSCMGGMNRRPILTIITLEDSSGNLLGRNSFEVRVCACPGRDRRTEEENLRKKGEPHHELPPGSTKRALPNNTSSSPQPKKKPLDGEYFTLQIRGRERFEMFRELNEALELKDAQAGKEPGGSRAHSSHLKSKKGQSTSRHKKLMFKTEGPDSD
# Summary of the method: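 HepG2 cells transiently transfected with multiplexed cis-regulated reporter transcription units read endogenous TF activity. After 24 h compound exposure, reporter mRNA was quantified by RT-PCR, fluorescent labelling, HpaI digestion and capillary electrophoresis; bidirectional fits versus DMSO baseline.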
# [6] = molecular target: human Peroxisome Proliferator-activated Receptor alpha (PPARa), PPARA (gene 5465) (UniProt Q07869); assay: ATG_PPARa_TRANS: Attagene TRANS-FACTORIAL HepG2 Assay for human Peroxisome Proliferator-activated Receptor alpha (PPARa) (AID 2283001; active means hit-call score of the fitted dose curve at least 0.9, where 1 is the maximum)
# human Peroxisome Proliferator-activated Receptor alpha (PPARa), PPARA (gene 5465), sequence (Q07869 whole entry, looked up, the tested form may be a part): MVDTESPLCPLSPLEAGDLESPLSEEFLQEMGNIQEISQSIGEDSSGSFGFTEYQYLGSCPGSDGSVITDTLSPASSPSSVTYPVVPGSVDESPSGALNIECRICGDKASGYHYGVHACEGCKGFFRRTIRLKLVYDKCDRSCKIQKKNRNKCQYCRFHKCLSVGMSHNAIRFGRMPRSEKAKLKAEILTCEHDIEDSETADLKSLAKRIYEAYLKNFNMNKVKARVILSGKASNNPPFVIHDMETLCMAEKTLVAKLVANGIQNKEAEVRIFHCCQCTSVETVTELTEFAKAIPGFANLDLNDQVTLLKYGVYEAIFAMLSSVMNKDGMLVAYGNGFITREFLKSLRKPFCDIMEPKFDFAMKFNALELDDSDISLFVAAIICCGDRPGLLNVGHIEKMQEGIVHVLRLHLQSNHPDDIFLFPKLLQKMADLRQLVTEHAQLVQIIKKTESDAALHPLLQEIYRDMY
# Summary of the method: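 Read-out is fluorescence of reporter cDNA fragments resolved by capillary electrophoresis after RT-PCR. Human HepG2 liver cells carried transfected PPARa-Gal4 chimera and GAL4-UAS reporter units, treated 24 h; activity scored as increase over DMSO.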
# [7] = molecular target: human Peroxisome Proliferator-activated Receptor delta (PPARd), PPARD (gene 5467) (UniProt Q03181); assay: ATG_PPARd_TRANS: Attagene TRANS-FACTORIAL HepG2 Assay for human Peroxisome Proliferator-activated Receptor delta (PPARd) (AID 2283002; active means hit-call score of the fitted dose curve at least 0.9, where 1 is the maximum)
# human Peroxisome Proliferator-activated Receptor delta (PPARd), PPARD (gene 5467), sequence (Q03181 whole entry, looked up, the tested form may be a part): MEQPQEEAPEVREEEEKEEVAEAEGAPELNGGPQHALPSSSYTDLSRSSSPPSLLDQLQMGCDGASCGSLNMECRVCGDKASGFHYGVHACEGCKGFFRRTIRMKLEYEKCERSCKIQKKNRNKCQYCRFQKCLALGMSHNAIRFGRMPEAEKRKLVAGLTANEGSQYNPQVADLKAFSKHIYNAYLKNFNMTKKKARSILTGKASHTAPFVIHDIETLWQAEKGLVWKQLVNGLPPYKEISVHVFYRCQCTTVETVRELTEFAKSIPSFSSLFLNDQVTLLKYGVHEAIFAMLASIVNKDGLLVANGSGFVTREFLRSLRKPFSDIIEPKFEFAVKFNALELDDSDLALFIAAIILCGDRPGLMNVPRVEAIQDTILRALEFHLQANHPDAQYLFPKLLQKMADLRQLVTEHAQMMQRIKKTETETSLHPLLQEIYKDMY
# Summary of the method: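 Transient HepG2 transfection (multiple GAL4-UAS RTUs, chimeric receptor-Gal4); 24 h dosing; total RNA → oligo(dT) RT → PCR → 6-FAM primer extension → HpaI cut → CE. Positive direction vs DMSO.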
# [8] = molecular target: Nuclear receptor subfamily 1 group I member 2 (Homo sapiens) (UniProt O75469); assay: ATG_PXR_TRANS: Attagene TRANS-FACTORIAL HepG2 Assay for human Pregnane X Receptor (PXR) (AID 2283008; active means hit-call score of the fitted dose curve at least 0.9, where 1 is the maximum)
# Nuclear receptor subfamily 1 group I member 2 (Homo sapiens), sequence (O75469 whole entry, looked up, the tested form may be a part): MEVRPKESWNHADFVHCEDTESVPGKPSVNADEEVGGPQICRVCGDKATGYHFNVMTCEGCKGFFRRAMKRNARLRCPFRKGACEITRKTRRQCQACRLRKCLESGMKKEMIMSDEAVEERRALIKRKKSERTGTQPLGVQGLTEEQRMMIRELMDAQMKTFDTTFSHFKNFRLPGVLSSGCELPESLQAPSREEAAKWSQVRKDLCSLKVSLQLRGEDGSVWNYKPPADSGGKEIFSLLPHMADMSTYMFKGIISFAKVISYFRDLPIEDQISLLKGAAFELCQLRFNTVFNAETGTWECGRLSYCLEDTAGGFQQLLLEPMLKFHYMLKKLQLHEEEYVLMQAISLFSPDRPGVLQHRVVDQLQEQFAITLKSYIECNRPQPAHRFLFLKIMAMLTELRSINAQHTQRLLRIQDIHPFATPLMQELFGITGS
# Summary of the method: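 HepG2 cells transiently transfected with multiple reporter units, here a PXR-GAL4 chimera driving a GAL4-UAS reporter; 24 h compound exposure. Reporter mRNA measured by RT-PCR, FAM labelling and capillary electrophoresis; gain of signal fitted against DMSO baseline.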
# [9] = molecular target: human RAR-related Orphan Receptor beta (RORb), RORB (gene 6096) (UniProt Q92753); assay: ATG_RORb_TRANS: Attagene TRANS-FACTORIAL HepG2 Assay for human RAR-related Orphan Receptor beta (RORb) (AID 2283010; active means hit-call score of the fitted dose curve at least 0.9, where 1 is the maximum)
# human RAR-related Orphan Receptor beta (RORb), RORB (gene 6096), sequence (Q92753 whole entry, looked up, the tested form may be a part): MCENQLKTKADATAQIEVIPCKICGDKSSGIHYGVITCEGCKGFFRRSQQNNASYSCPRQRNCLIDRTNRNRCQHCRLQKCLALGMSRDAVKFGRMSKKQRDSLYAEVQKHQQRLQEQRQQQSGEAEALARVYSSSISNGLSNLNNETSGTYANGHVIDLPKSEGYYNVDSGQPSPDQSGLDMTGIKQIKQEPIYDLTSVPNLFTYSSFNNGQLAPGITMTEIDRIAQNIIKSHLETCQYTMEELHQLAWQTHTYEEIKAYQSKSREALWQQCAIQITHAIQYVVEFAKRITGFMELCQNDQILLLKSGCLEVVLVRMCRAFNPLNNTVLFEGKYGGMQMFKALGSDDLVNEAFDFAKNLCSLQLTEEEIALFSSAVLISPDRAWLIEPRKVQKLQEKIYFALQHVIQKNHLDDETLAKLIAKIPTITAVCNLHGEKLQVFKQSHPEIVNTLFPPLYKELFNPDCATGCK
# Summary of the method: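 HepG2 cells transiently transfected with GAL4-UAS reporter units expressing chimeric NR-Gal4 protein; reporter mRNA measured 24 h after dosing by RT-PCR, 6-FAM labelling and capillary electrophoresis. Gain-of-signal fitted relative to DMSO baseline.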
# [10] = molecular target: human RAR-related Orphan Receptor gamma (RORg), RORC (gene 6097) (UniProt P51449); assay: ATG_RORg_TRANS: Attagene TRANS-FACTORIAL HepG2 Assay for human RAR-related Orphan Receptor gamma (RORg) (AID 2283011; active means hit-call score of the fitted dose curve at least 0.9, where 1 is the maximum)
# human RAR-related Orphan Receptor gamma (RORg), RORC (gene 6097), sequence (P51449 whole entry, looked up, the tested form may be a part): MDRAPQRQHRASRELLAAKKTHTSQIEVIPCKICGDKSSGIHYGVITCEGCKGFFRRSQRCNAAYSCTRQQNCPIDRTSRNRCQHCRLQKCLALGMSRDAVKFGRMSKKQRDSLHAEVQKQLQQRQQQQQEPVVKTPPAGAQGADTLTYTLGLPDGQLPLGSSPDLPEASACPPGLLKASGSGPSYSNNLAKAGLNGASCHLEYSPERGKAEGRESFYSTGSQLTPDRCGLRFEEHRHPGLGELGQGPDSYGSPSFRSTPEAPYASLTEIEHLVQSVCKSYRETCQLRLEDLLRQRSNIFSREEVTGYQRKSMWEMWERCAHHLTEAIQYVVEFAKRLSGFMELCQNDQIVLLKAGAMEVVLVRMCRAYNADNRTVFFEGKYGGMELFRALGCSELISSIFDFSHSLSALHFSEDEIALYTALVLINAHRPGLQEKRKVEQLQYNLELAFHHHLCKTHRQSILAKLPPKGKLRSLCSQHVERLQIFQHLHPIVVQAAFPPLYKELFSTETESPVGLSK
# Summary of the method: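 Chimeric RORg-Gal4 transactivation in transfected HepG2; 24 h exposure; RT-PCR/capillary electrophoresis readout of reporter mRNA, DMSO baseline.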
# [11] = BSK_3C_uPAR: BioMAP Diversity Plus: 3C Assay for Urokinase-type plasminogen activator receptor (uPAR) Biomarker Activity (AID 2282998); conditions: BioMAP 3C HUVEC, uPAR biomarker ELISA; actives raise or lower the signal
# Summary of the method: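 Values derive from bidirectional curve fitting relative to DMSO, which served as baseline of activity. uPAR was measured by ELISA in human umbilical vein endothelial primary cultures 24 h after compound addition.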
# [12] = BSK_3C_VCAM1: BioMAP Diversity Plus: 3C Assay for Vascular cell adhesion molecule 1 (VCAM1) Biomarker Activity (AID 2282999); conditions: BioMAP 3C HUVEC, VCAM1 ELISA, cytokine-stimulated; actives raise or lower the signal
# Summary of the method: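 Endothelial cells from human umbilical vein are treated with test chemical. At 24 h, VCAM-1 is measured by ELISA, and responses in either direction are fitted relative to DMSO.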
# [13] = BSK_4H_Eotaxin3: BioMAP Diversity Plus: 4H Assay for Eotaxin 3 Biomarker Activity (AID 2283000); conditions: primary human endothelial cells (HUVEC); actives raise or lower the signal;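 on outcome: CCL26 protein level quantified by ELISA in parallel with SRB cytotoxicity check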
# Summary of the method: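 ELISA quantitation of CCL26 (Eotaxin-3) protein from chemically dosed human vascular endothelial cells at 24 h; increases and decreases both scored relative to DMSO-treated baseline.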
# [14] = read-out: Intercellular Adhesion Molecule 1 (ICAM1), ICAM1 (gene 3383); assay: BSK_3C_ICAM1: BioMAP Diversity Plus: 3C Assay for Intercellular Adhesion Molecule 1 (ICAM1) Biomarker Activity (AID 2283003); conditions: primary human endothelial cells (HUVEC); actives raise or lower the signal
# Summary of the method: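 HUVEC primary cells stimulated under 3C conditions; ICAM1 measured by ELISA 24 h after compound dosing. Curves fitted bidirectionally against the DMSO baseline. Overt cytotoxicity checked by SRB staining of parallel cultures.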
# [15] = BSK_3C_Proliferation: Cell Proliferation Assessment in the BioMAP Diversity Plus: 3C Assay (AID 2283006); conditions: primary human endothelial cells (HUVEC);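 on AC50: potency may reflect either rise or fall in cell number versus DMSO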
# Summary of the method: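 Subconfluent HUVEC (3C system) cultured with chemical; relative cell number read at 48 h by sulforhodamine B total-protein staining (0.1% SRB after 10% TCA fixation, 560 nm). Bidirectional fit relative to DMSO.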
# [16] = molecular target: Peroxisome proliferator-activated receptor gamma (Homo sapiens) (UniProt P37231); assay: ATG_PPARg_TRANS: Attagene TRANS-FACTORIAL HepG2 Assay for human Peroxisome Proliferator-activated Receptor-gamma (PPARg) (AID 2283007; active means hit-call score of the fitted dose curve at least 0.9, where 1 is the maximum)
# Peroxisome proliferator-activated receptor gamma (Homo sapiens), sequence (P37231 whole entry, looked up, the tested form may be a part): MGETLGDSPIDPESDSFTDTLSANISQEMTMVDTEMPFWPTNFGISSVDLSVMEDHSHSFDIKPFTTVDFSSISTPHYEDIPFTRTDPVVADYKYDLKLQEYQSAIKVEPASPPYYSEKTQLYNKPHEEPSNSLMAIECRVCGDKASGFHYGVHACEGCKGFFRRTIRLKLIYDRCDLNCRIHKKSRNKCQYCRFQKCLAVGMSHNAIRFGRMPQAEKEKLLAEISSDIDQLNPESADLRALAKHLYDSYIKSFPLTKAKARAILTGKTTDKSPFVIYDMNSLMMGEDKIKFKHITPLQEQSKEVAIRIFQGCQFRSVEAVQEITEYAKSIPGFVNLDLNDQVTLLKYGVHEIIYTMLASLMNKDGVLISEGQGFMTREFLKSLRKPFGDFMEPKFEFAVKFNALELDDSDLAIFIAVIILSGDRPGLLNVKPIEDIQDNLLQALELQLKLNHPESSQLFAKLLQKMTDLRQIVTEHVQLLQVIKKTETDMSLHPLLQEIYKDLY
# Summary of the method: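 Transient transfection of HepG2 with GAL4-UAS-driven reporter units; chemical dosing 24 h; total RNA → oligo(dT) RT → PCR with reporter primers → 6-FAM primer extension → HpaI digest 2 h 37 C → capillary electrophoresis. Positive direction vs DMSO.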
# [17] = molecular target: human Retinoic Acid Receptor beta (RARb), RARB (gene 5915) (UniProt P10826); assay: ATG_RARb_TRANS: Attagene TRANS-FACTORIAL HepG2 Assay for human Retinoic Acid Receptor beta (AID 2283004; active means hit-call score of the fitted dose curve at least 0.9, where 1 is the maximum)
# human Retinoic Acid Receptor beta (RARb), RARB (gene 5915), sequence (P10826 whole entry, looked up, the tested form may be a part): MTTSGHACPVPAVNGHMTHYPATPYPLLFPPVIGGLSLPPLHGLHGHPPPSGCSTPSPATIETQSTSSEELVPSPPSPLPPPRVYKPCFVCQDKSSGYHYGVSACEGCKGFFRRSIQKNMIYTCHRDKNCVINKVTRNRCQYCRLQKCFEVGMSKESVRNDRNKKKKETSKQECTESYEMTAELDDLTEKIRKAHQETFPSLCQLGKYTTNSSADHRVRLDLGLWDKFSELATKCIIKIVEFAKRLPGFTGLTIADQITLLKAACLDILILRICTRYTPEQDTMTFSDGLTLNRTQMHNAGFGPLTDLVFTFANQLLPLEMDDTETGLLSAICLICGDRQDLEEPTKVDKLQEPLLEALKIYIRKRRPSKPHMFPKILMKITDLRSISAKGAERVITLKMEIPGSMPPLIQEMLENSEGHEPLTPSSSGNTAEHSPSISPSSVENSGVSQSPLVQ
# Summary of the method: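 Fluorescent capillary-electrophoresis detection of GAL4-UAS reporter mRNA defines the endpoint, with induction over DMSO-treated wells scored as activity. Transiently transfected human hepatoma HepG2 cells expressing exogenous NR–Gal4 proteins are exposed to test chemicals for 24 h.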
# [18] = molecular target: Retinoic acid receptor alpha (Homo sapiens) (UniProt P10276); assay: ATG_RARa_TRANS: Attagene TRANS-FACTORIAL HepG2 Assay for human Retinoic Acid Receptor alpha (RARa) (AID 2283005; active means hit-call score of the fitted dose curve at least 0.9, where 1 is the maximum)
# Retinoic acid receptor alpha (Homo sapiens), sequence (P10276 whole entry, looked up, the tested form may be a part): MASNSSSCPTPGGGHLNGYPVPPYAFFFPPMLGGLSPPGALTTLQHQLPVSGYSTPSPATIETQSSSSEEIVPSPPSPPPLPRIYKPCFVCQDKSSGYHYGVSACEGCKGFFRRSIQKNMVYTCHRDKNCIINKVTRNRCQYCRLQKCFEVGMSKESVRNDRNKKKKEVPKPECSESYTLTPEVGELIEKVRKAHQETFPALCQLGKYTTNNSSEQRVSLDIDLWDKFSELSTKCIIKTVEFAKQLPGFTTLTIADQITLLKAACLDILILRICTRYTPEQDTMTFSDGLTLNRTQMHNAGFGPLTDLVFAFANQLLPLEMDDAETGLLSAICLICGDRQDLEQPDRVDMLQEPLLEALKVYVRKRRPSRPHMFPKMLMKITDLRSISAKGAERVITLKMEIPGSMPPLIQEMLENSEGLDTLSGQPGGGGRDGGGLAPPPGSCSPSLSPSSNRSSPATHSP
# Summary of the method: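 Reporter transcripts, measured by RT-PCR with fluorescent labeling and capillary electrophoresis after 24 h dosing, reflect activity of an exogenous human RARa–GAL4 fusion in transiently transfected HepG2. Fitted for increase relative to DMSO.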
# [19] = BSK_3C_TissueFactor: BioMAP Diversity Plus: 3C Assay for Tissue Factor Biomarker Activity (AID 2282997); conditions: BioMAP 3C HUVEC, tissue factor biomarker readout; actives raise or lower the signal
# Summary of the method: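 Endothelial monolayers (human umbilical vein, primary) are dosed, incubated 24 h, and assayed for Tissue Factor by ELISA; DMSO serves as negative control for bidirectional fitting.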
smiles,measurement,setting,value
CCOc1cc(C=O)ccc1O,outcome,[1],inactive
same,outcome,[2],inactive
same,outcome,[3],inactive
same,outcome,[4],inactive
same,outcome,[5],inactive
same,outcome,[6],inactive
same,outcome,[7],inactive
same,outcome,[8],inactive
same,outcome,[9],inactive
same,outcome,[10],inactive
Cc1ccc(OP(=O)(Oc2ccc(C)cc2C)Oc2ccc(C)cc2C)c(C)c1,outcome,[1],inactive
same,AC50,[2],25900 nM (active)
same,AC50,[3],12300 nM (active)
same,outcome,[4],inactive
same,outcome,[5],inactive
same,outcome,[11],inactive
same,outcome,[12],inactive
same,outcome,[13],inactive
same,outcome,[7],inactive
same,outcome,[14],inactive
same,AC50,[15],6870 nM (active)
same,AC50,[16],1300 nM (active)
same,AC50,[8],82.1 nM (active)
Cc1ccc2nc3sc(=O)sc3nc2c1,AC50,[1],6380 nM (active)
same,outcome,[2],inactive
same,AC50,[3],4060 nM (active)
same,AC50,[4],6950 nM (active)
same,outcome,[5],inactive
same,AC50,[11],3430 nM (active)
same,AC50,[12],7590 nM (active)
same,AC50,[13],5950 nM (active)
same,AC50,[14],7740 nM (active)
same,outcome,[17],inactive
same,outcome,[18],inactive
same,AC50,[15],7300 nM (active)
same,AC50,[16],2000 nM (active)
same,AC50,[8],6310 nM (active)
same,outcome,[9],inactive
CC(=O)CN(CC(C)=O)N=O,outcome,[1],inactive
same,outcome,[2],inactive
same,outcome,[3],inactive
same,outcome,[4],inactive
same,outcome,[5],inactive
same,outcome,[6],inactive
same,outcome,[7],inactive
same,outcome,[16],inactive
same,outcome,[8],inactive
same,outcome,[9],inactive
CCCCCCCCCCBr,outcome,[1],inactive
same,outcome,[2],inactive
same,AC50,[3],68600 nM (active)
same,outcome,[4],inactive
same,outcome,[5],inactive
same,outcome,[6],inactive
same,outcome,[18],inactive
same,AC50,[16],19800 nM (active)
same,outcome,[8],inactive
same,outcome,[10],inactive
Cl[C@H]1OCCO[C@@H]1Cl,outcome,[1],inactive
same,outcome,[2],inactive
same,outcome,[3],inactive
same,outcome,[4],inactive
same,outcome,[5],inactive
same,outcome,[6],inactive
same,outcome,[17],inactive
same,outcome,[16],inactive
same,outcome,[8],inactive
same,outcome,[9],inactive
same,outcome,[10],inactive
O=C1C=CC(=O)c2ccccc21,outcome,[1],inactive
same,outcome,[2],inactive
same,AC50,[3],2230 nM (active)
same,outcome,[4],inactive
same,outcome,[5],inactive
same,AC50,[11],1700 nM (active)
same,AC50,[12],3480 nM (active)
same,AC50,[13],2170 nM (active)
same,outcome,[6],inactive
same,AC50,[14],5900 nM (active)
same,AC50,[15],460 nM (active)
same,AC50,[16],5980 nM (active)
same,outcome,[8],inactive
same,outcome,[9],inactive
same,outcome,[10],inactive
[Cl][Sn]([c]1ccccc1)([c]1ccccc1)[c]1ccccc1,AC50,[1],1400 nM (active)
same,AC50,[2],232 nM (active)
same,AC50,[3],78.5 nM (active)
same,AC50,[4],250 nM (active)
same,AC50,[5],167 nM (active)
same,AC50,[19],297 nM (active)
same,AC50,[11],141 nM (active)
same,AC50,[12],177 nM (active)
same,AC50,[13],98.5 nM (active)
same,AC50,[7],249 nM (active)
same,AC50,[14],318 nM (active)
same,AC50,[15],51.8 nM (active)
same,AC50,[16],46.4 nM (active)
CCOP(=O)(OCC)SCCSCC,outcome,[1],inactive
same,outcome,[2],inactive
same,outcome,[3],inactive
same,outcome,[4],inactive
same,outcome,[5],inactive
same,outcome,[19],inactive
same,outcome,[11],inactive
same,outcome,[12],inactive
same,outcome,[13],inactive
same,outcome,[14],inactive
same,outcome,[18],inactive
same,outcome,[15],inactive
same,outcome,[16],inactive
same,outcome,[8],inactive
same,outcome,[9],inactive
same,outcome,[10],inactive
